Hit rate of the full screen: of about 5,500 compounds, about 2,000 (36%) were called active. About 18% were inconclusive and are not listed. Rule as the data show it: active = normalized growth mostly below about 0.91 (no sharp cut-off); inconclusive = no clear call, values can overlap the other calls; inactive = mostly above about 0.92. Some of the results follow.
Experiment: chemical genetic growth profiling, strain panel (AID 1159580);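 also: tested at 20 µM; growth read once vehicle control cultures reached saturation at 30 °C; 1 = growth at the plate median or of vehicle wells; lower values mean less growth of the strain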
Conditions: growth OD
[1] = S. cerevisiae deletion strains, locus YAL013W, strain DEP1, hits give low values
[2] = S. cerevisiae deletion strains, locus YBR229C, strain ROT2, hits give low values
[3] = S. cerevisiae deletion strains, locus YCL061C, strain MRC1, hits give low values
[4] = S. cerevisiae deletion strains, locus YDL101C, strain DUN1, hits give low values
[5] = S. cerevisiae deletion strains, locus YDR150W, strain NUM1, hits give low values
[6] = S. cerevisiae deletion strains, locus YEL061C, strain CIN8, hits give low values
[7] = S. cerevisiae deletion strains, locus YGR078C, strain PAC10, hits give low values
[8] = S. cerevisiae deletion strains, locus YHR030C, strain SLT2, hits give low values
[9] = S. cerevisiae deletion strains, locus YHR087W, strain rtc3, hits give low values
[10] = S. cerevisiae deletion strains, locus YJR043C, strain POL32, hits give low values
[11] = S. cerevisiae deletion strains, locus YJR075W, strain HOC1, hits give low values
[12] = S. cerevisiae deletion strains, locus YLR039C, strain RIC1, hits give low values
[13] = S. cerevisiae deletion strains, locus YLR058C, strain SHM2 (second series), hits give low values
[14] = S. cerevisiae deletion strains, locus YLR085C, strain ARP6, hits give low values
[15] = S. cerevisiae deletion strains, locus YLR262C, strain YPT6, hits give low values
[16] = S. cerevisiae deletion strains, locus YML094W, strain GIM5, hits give low values
[17] = S. cerevisiae deletion strains, locus YMR219W, strain ESC1, hits give low values
[18] = S. cerevisiae deletion strains, locus YMR263W, strain SAP30, hits give low values
[19] = S. cerevisiae deletion strains, locus YNL153C, strain GIM3, hits give low values
[20] = S. cerevisiae deletion strains, locus YNL298W, strain CLA4 (second series), hits give low values
[21] = S. cerevisiae deletion strains, locus YNL322C, strain KRE1, hits give low values
[22] = S. cerevisiae deletion strains, locus YNR030W, strain Alg12, hits give low values
[23] = S. cerevisiae deletion strains, locus YOL006C, strain TOP1, hits give low values
[24] = S. cerevisiae deletion strains, locus YPL055C, strain LGE1, hits give low values
[25] = S. cerevisiae deletion strains, locus YPL241C, strain CIN2, hits give low values
[26] = S. cerevisiae deletion strains, locus YPR135W, strain CTF4, hits give low values
[27] = S. cerevisiae strains, strain wild type, hits give low values
[28] = S. cerevisiae deletion strains, locus YMR307W, strain GAS1, hits give low values

Measured: normalized growth

O=S(=O)(NCc1ccc2c(c1)OCO2)c1ccc(F)c(Cl)c1
active: [12] 0.757 | [15] 0.683
inactive: [1] 0.98 | [2] 0.94 | [3] 0.977 | [4] 0.925 | [5] 0.913 | [6] 0.965 | [7] 0.96 | [8] 0.779 | [9] 0.948 | [10] 0.968 | [11] 0.937 | [13] 0.951 | [14] 0.991 | [16] 1 | [17] 0.962 | [18] 0.965 | S. cerevisiae deletion strains, locus YNL128W, strain TEP1, hits give low values 0.957 | [19] 0.971 | [20] 0.943 | [21] 0.967 | [22] 0.954 | [23] 0.843 | [24] 0.995 | [25] 0.998 | [26] 0.784

CC(C)(C)C1=C(C#N)C(c2c(Cl)cccc2Cl)C(C#N)=C(N)O1 (configuration not stated)
inactive: S. cerevisiae deletion strains, locus YAR019C, strain CDC15, hits give low values 0.987 | S. cerevisiae deletion strains, locus YBL105C, strain PKC1, hits give low values 0.99 | S. cerevisiae deletion strains, locus YBR135W, strain CKS1, hits give low values 0.992 | S. cerevisiae deletion strains, locus YBR136W, strain MEC1, hits give low values 0.989 | S. cerevisiae deletion strains, locus YBR160W, strain CDC28, hits give low values 0.996 | S. cerevisiae deletion strains, locus YDL017W, strain CDC7, hits give low values 0.99 | S. cerevisiae deletion strains, locus YDL028C, strain MPS1, hits give low values 0.997 | [4] 0.979 | S. cerevisiae deletion strains, locus YDL108W, strain KIN28, hits give low values 0.992 | S. cerevisiae deletion strains, locus YDL132W, strain cdc53, hits give low values 0.978 | S. cerevisiae deletion strains, locus YDL214C, strain PRR2, hits give low values 0.987 | S. cerevisiae deletion strains, locus YDR052C, strain DBF4, hits give low values 0.997 | S. cerevisiae deletion strains, locus YDR054C, strain cdc34, hits give low values 0.976 | S. cerevisiae deletion strains, locus YDR226W, strain ADK1, hits give low values 0.979 | S. cerevisiae deletion strains, locus YDR477W, strain SNF1, hits give low values 0.995 | S. cerevisiae deletion strains, locus YER123W, strain YCK3, hits give low values 0.996 | S. cerevisiae deletion strains, locus YER133W, strain GLC7, hits give low values 0.984 | S. cerevisiae deletion strains, locus YFL009W, strain cdc4, hits give low values 0.98 | S. cerevisiae deletion strains, locus YFL029C, strain CAK1, hits give low values 0.983 | S. cerevisiae deletion strains, locus YFR003C, strain YPI1, hits give low values 0.992 | S. cerevisiae deletion strains, locus YFR019W, strain FAB1, hits give low values 1 | S. cerevisiae deletion strains, locus YFR028C, strain CDC14, hits give low values 0.978 | S. cerevisiae deletion strains, locus YGR040W, strain KSS1, hits give low values 0.991 | S. cerevisiae deletion strains, locus YGR052W, strain FMP48, hits give low values 1.01 | S. cerevisiae deletion strains, locus YGR092W, strain DBF2, hits give low values 0.98 | [8] 0.983 | S. cerevisiae deletion strains, locus YHR079C, strain IRE1, hits give low values 0.891 | S. cerevisiae deletion strains, locus YHR082C, strain KSP1, hits give low values 1.09 | S. cerevisiae deletion strains, locus YHR205W, strain SCH9, hits give low values 0.913 | S. cerevisiae deletion strains, locus YIL147C, strain SLN1, hits give low values 0.993 | S. cerevisiae deletion strains, locus YJL095W, strain BCK1, hits give low values 0.894 | S. cerevisiae deletion strains, locus YJL128C, strain PBS2, hits give low values 0.925 | S. cerevisiae deletion strains, locus YJL157C, strain FAR1, hits give low values 1.01 | S. cerevisiae deletion strains, locus YJR016C, strain ILV3, hits give low values 0.984 | S. cerevisiae deletion strains, locus YJR066W, strain TOR1 (second series), hits give low values 0.983 | S. cerevisiae deletion strains, locus YJR066W, strain TOR1, hits give low values 1.1 | S. cerevisiae deletion strains, locus YKL048C, strain ELM1, hits give low values 0.922 | S. cerevisiae deletion strains, locus YKL067W, strain YNK1, hits give low values 0.988 | S. cerevisiae deletion strains, locus YKL101W, strain HSL1, hits give low values 0.961 | S. cerevisiae deletion strains, locus YKL193C, strain SDS22, hits give low values 0.989 | S. cerevisiae deletion strains, locus YKL203C, strain TOR2, hits give low values 1.07 | S. cerevisiae deletion strains, locus YLR113W, strain HOG1, hits give low values 0.885 | S. cerevisiae deletion strains, locus YLR133W, strain CKI1, hits give low values 1.02 | S. cerevisiae deletion strains, locus YLR403W, strain SFP1, hits give low values 0.944 | S. cerevisiae deletion strains, locus YML070W, strain DAK1, hits give low values 0.992 | S. cerevisiae deletion strains, locus YMR001C, strain CDC5, hits give low values 0.995 | S. cerevisiae deletion strains, locus YMR205C, strain PFK2 (second series), hits give low values 0.993 | S. cerevisiae deletion strains, locus YMR277W, strain FCP1, hits give low values 0.997 | S. cerevisiae deletion strains, locus YNL006W, strain LST8, hits give low values 0.975 | S. cerevisiae deletion strains, locus YNL020C, strain ARK1, hits give low values 1 | S. cerevisiae deletion strains, locus YNL161W, strain CBK1, hits give low values 0.982 | S. cerevisiae deletion strains, locus YNL183C, strain NPR1, hits give low values 1.06 | S. cerevisiae deletion strains, locus YNL207W, strain RIO2, hits give low values 0.986 | S. cerevisiae deletion strains, locus YNL222W, strain SSU72, hits give low values 0.989 | S. cerevisiae deletion strains, locus YNL307C, strain MCK1 (second series), hits give low values 1 | S. cerevisiae deletion strains, locus YOL078W, strain AVO1, hits give low values 0.994 | S. cerevisiae deletion strains, locus YOL136C, strain PFK27, hits give low values 1 | S. cerevisiae deletion strains, locus YOR061W, strain CKA2, hits give low values 1.01 | S. cerevisiae deletion strains, locus YOR119C, strain RIO1, hits give low values 1.04 | S. cerevisiae deletion strains, locus YOR231W, strain MKK1, hits give low values 1.02 | S. cerevisiae deletion strains, locus YOR329C, strain SCD5, hits give low values 0.993 | S. cerevisiae deletion strains, locus YPL031C, strain PHO85, hits give low values 0.992 | S. cerevisiae deletion strains, locus YPL153C, strain RAD53, hits give low values 1 | S. cerevisiae deletion strains, locus YPL204W, strain HRR25, hits give low values 1 | S. cerevisiae deletion strains, locus YPL209C, strain IPL1, hits give low values 0.993 | S. cerevisiae deletion strains, locus YPL256C, strain CLN2, hits give low values 0.94 | S. cerevisiae deletion strains, locus YPR025C, strain CCL1, hits give low values 0.992 | S. cerevisiae deletion strains, locus YPR106W, strain ISR1, hits give low values 0.981 | S. cerevisiae deletion strains, locus YPR111W, strain DBF20, hits give low values 0.966 | S. cerevisiae deletion strains, strain NNK1, hits give low values 0.963 | S. cerevisiae deletion strains, strain TSCII, hits give low values 0.991

O=C1NC2(CCN(Cc3ccccc3)CC2)Oc2ccccc21
inactive: [1] 0.999 | [2] 0.993 | [4] 0.949 | [5] 0.993 | [6] 1.02 | [7] 0.98 | S. cerevisiae deletion strains, locus YGR229C, strain SMI1, hits give low values 0.995 | [8] 1.04 | [9] 0.968 | [10] 1 | [11] 0.985 | S. cerevisiae deletion strains, locus YKL190W, strain CNB1, hits give low values 0.988 | [12] 0.984 | [13] 0.972 | [14] 1.14 | [15] 0.992 | [16] 1 | [17] 0.995 | [18] 1.03 | [19] 0.997 | [20] 0.955 | [21] 0.997 | [22] 0.975 | [23] 0.918 | [24] 0.997 | [25] 1.1 | [26] 0.834 | [27] 0.983

c1ccc(CN2CCC3(CCCc4ccccc43)CC2)cc1
active: S. cerevisiae deletion strains, locus YCL061C, strain MRC1 (second series), hits give low values 0.938 | S. cerevisiae deletion strains, locus YDR363W, strain ESC2, hits give low values 0.805 | [24] 0.854
inactive: S. cerevisiae deletion strains, locus YAL040C, strain CLN3, hits give low values 1.02 | S. cerevisiae deletion strains, locus YER002W, strain NOP16, hits give low values 0.975 | [7] 0.976 | [28] 1 | [19] 0.817 | S. cerevisiae deletion strains, locus YNL175C, strain NOP13, hits give low values 0.993 | S. cerevisiae deletion strains, locus YNL197C, strain WHI3, hits give low values 0.983 | S. cerevisiae deletion strains, locus YNL224C, strain SQS1, hits give low values 1.01 | S. cerevisiae deletion strains, locus YOR083W, strain WHI5 (second series), hits give low values 0.874 | [25] 0.955

CC(C)(C)NC(=S)NC1CCN(Cc2ccccc2)CC1
inactive: [1] 1.06 | [2] 0.997 | [3] 1.03 | [4] 1.01 | S. cerevisiae deletion strains, locus YDL134C, strain PPH21, hits give low values 0.994 | [5] 0.969 | [6] 1.02 | [7] 1.01 | [8] 1.06 | [9] 0.986 | [10] 0.995 | [11] 0.994 | [12] 0.994 | [13] 0.983 | [14] 1.03 | [15] 0.985 | [16] 1.02 | [17] 1.01 | [18] 0.992 | [28] 0.987 | [19] 1.01 | [20] 1.01 | [21] 0.995 | [22] 1.03 | [24] 0.986 | [25] 1 | [26] 1.16 | [27] 0.981

Source: PubChem BioAssay AID1159580 (chemical genetic matrix, 2015)
